# A selection: hits, their analogues and other compounds. The true share with any hit is near 8%.
# KB-V1 cytotox = qHTS assay for MDR1-selective chemotherapeutics: Primary screen using the drug-selected MDR subline cells KB-V1 | KB-V1 MDR cells viability, CellTiter-Glo, 72 h | Potency, µM (highest dose often 46.1 µM), actives largely listed as cytotoxic | 400,000 tested, 3.4% active | AID 1347076, 2019; further: on the % scale 0 is the no-effect control and ±100 the full control effect; nearly all actives have a fitted effect of over 60% in size
#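 Following 72 h at 37 degrees C with compound, KB-V1 cell viability was read by CellTiter-Glo luminescence, medium being phenol-red-free DMEM plus 10% FBS; concentration-response parameters came from normalized, curve-fitted qHTS data.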
# HT1080 IDH1KD tx = qHTS for induction of synthetic lethality in tumor cells producing 2HG: qHTS for the HT-1080-IDH1KD cell line | HT-1080 IDH1 knockdown viability, ATP luminescence, 48 h | Potency, µM (highest dose often 46.1 µM), for inactives: top-dose activity, negative = toxicity, hits mostly cytotoxic | 360,000 tested, 2% active | AID 686971, 2013;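 further: 0% = DMSO wells and -100% = cell-free medium wells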
#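 In this qHTS, HT-1080 cells depleted of IDH1 are exposed for 48 h at 37 °C to compound titrations. Toxicity is scored from CellTiter-Glo luminescence, with DMSO as full viability and medium alone as none.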
# SW480 rereplic = A quantitative high throughput screen for small molecules that induce DNA re-replication in SW480 colon adenocarcinoma cells; SW480 DNA re-replication, Hoechst DNA content imaging, 48 h; Potency, µM (series often up to 46.1 µM), for the others: at the top dose re-replication activation, most hits filed as activators; 340,000 tested, 1.8% active; further: % of control where 0% means no effect; nearly all actives have a fitted effect of over 55% in size
#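 Cells (250 per well) received 23 nL compound or DMSO by pin tool and were kept 48 hr at 37 C, 5% CO2. Nuclei were then stained with Hoechst for 40 min and scanned for DNA content.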
# MCF10A rerep = A quantitative high throughput screen for small molecules that induce DNA re-replication in MCF 10a normal breast cells. MCF 10A DNA re-replication, Hoechst nuclear intensity, 48 h. Potency, µM (titrated, usually from 46.1 µM), for inactives: at the highest dose activity, positive = re-replication, most hits filed as activators. 350,000 tested, 2.9% active; further: % of control where 0% means no effect; nearly all actives have a fitted effect of over 50% in size
# HT1080NT lethal = qHTS for induction of synthetic lethality in tumor cells producing 2HG: qHTS for the HT-1080-NT fibrosarcoma cell line. HT-1080-NT fibrosarcoma viability, CellTiter-Glo ATP luminescence, 48 h. Potency, µM (titrated, usually from 46.1 µM), for the others: at the highest dose activity, negative = less viability, most hits filed as cytotoxic. 360,000 tested, 1.6% active. AID 686970, 2013;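 further: NT is the 2HG producing partner of a matched IDH1 knockdown line; 0% = DMSO-treated cells and -100% = media-only wells without cells; nearly all actives have a fitted effect of over 55% in size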
#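 Viability by CellTiter-Glo luminescence after 48 h compound exposure at 37C of HT-1080-NT cells (750/well, RPMI, 5% FBS). % activity scaled between DMSO wells and medium-only wells, then curve-fitted and categorized by curve class.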
# KB-3-1 tox = qHTS assay for MDR1-selective chemotherapeutics: Primary screen using the parental adenocarcinoma cell KB-3-1. KB-3-1 viability, CellTiter-Glo ATP luminescence, 72 h. Potency, µM (top dose mostly 46.1 µM), usual class: cytotoxic. 400,000 tested, 1.4% active; further: on the % scale 0 is the no-effect control and ±100 the full control effect; nearly all actives have a fitted effect of over 60% in size
#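 Parental KB-3-1 viability, qHTS format: 72 h compound exposure, 37 °C; CellTiter-Glo; media-only wells and DMSO plates as controls; concentration-effect fits on corrected data.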
# Numbers without * were called inactive; i = inactive; ? = inconclusive; / = not tested or not shown; [ ] = another dose, or the depositor's remark. The call rests on the fitted dose curve; in most records, active means well fitted curve in the direction sought with a large enough effect; inconclusive means small, poorly fitted or top-dose-only effect, or another doubt; inactive means no such curve, though single readings can be large; an effect the other way counts as inactive or inconclusive. Potency means the concentration at half of the fitted maximal effect.
SMILES,KB-V1 cytotox,HT1080 IDH1KD tx,SW480 rereplic,MCF10A rerep,HT1080NT lethal,KB-3-1 tox
CCN(CC)CC(O)Cn1c(C)c(-c2ccccc2)c2cc([N+](=O)[O-])ccc21 (stereo not given),i,?,?,?,21µM*,?
COc1cccc(-n2nnnc2SCC(=O)Nc2ccccc2OC)c1,i,1%,-16%,4%,7%,i
c1ccc2c(Nc3ccc4c(c3)OCCO4)c3c(nc2c1)CCCC3,?,?,5%,-7%,16µM*,i
Cc1ccc(C)c(N2CCN(CCCNC(=O)Cn3cc4c(n3)CCCCC4)CC2)c1,21µM*,-26%,13%,?,?,?
O=C(NCc1cccnc1)c1cccc(NS(=O)(=O)c2ccc(Br)cc2)c1,i,3.3µM*,9.2µM*,0.65µM*,4.6µM*,5.8µM*
COc1cnc(-c2ccccn2)nc1Sc1ccc(F)cc1,i,-25%,-37%,2%,21µM*,i
COc1ccc(C2=C(CN(C)C)C(c3ccccc3)c3ccccc3O2)cc1 (stereo not given),12µM*,23µM*,?,26%,21µM*,i
CN(C)c1cccc(-c2nnc(N3CCC(C(N)=O)CC3)s2)c1,i,/,/,/,/,i
CCN(CC(=O)Nc1ccccc1OC)C(=O)COc1ccc(C#N)cc1,i,0%,-93%,4%,3%,i
Cc1nn(-c2ccccc2)c(C)c1/C=N/NC(=O)CSc1nnc(SCc2ccc(Cl)cc2)s1,2.3µM*,?,15%,16%,-17%,?
COc1ccc2c(c1)c1c(c(=O)n(-c3cccc(Cl)c3)c(=O)n1CC(=O)NCC1CCCO1)n2C (stereo not given),i,/,/,/,/,i
CCn1c(CNC(=O)c2ccc(OC)cc2)nnc1SCC(=O)Nc1ccc(OC)cc1,i,/,/,/,/,i
Cc1c(C(=O)Nc2cccc(Cl)c2)oc2ccc(S(=O)(=O)N3CCC4(CC3)OCCO4)cc12,4.1µM*,-2%,3.7µM*,5.8µM*,-3%,?
COc1ccc2cc(CN(CC3CCCO3)S(=O)(=O)c3ccc(C(C)=O)cc3)c(=O)[nH]c2c1 (stereo not given),i,19%,-7%,3%,0%,i
Cc1ccc(S(=O)(=O)Nc2cccc3ncccc23)cc1,?,-8%,11%,6%,1%,i
CCOC(=O)c1ccccc1NC(=O)N1CCCN(S(=O)(=O)c2ccc3c(ccn3CC)c2)CC1,15µM*,/,/,/,/,?
CCC(C)NC(=O)C1c2ccccc2C(=O)N1Cc1cc(OC)ccc1OC (stereo not given),7.3µM*,11%,1%,19%,9%,i
Oc1ccc(Br)cc1-c1ccnn1-c1ccccc1,?,7.3µM*,?,7.3µM*,?,?
CCOC(=O)c1cc2ccc3ccccc3c2oc1=O,?,4%,?,7%,10%,i
COc1ccccc1Nc1nc(C)nc2c1oc1ccccc12,?,-28%,12%,18µM*,?,i
C(=NN1CCCCCC1)c1ccc2ccccc2n1,i,?,-1%,13%,6.5µM*,?
COc1cccc(Nc2nc(C(N)C(C)C)cs2)n1 (stereo not given),i,-13%,/,/,?,?
Cc1ccc(S(=O)(=O)N(C)C)cc1NC(=O)C(C)N(C)CCOc1ccc(Cl)cc1 (stereo not given),?,-21%,?,18µM*,-2%,i
COC(=O)Nc1nc2ccc(C(=O)c3cccs3)cc2[nH]1,0.13µM*,?,0.24µM*,0.21µM*,?,0.015µM*
COc1ccc(/C=C(/NC(=O)c2ccccc2)c2nc3ccc(Cl)cc3[nH]2)cc1OC,12µM*,-15%,-1%,?,-11%,?
